The record followed here is PubChem BioAssay (NCATS).

Structures are written as SMILES. Unmarked numbers belong to inactive results. Results filed as inconclusive are left out. Active and inactive are the calls of the source. Unless noted, calls come from the whole dose curve; as a rule, active = well fitted curve in either direction with a large enough effect (not every such curve was filed as active); inconclusive = small, poorly fitted or top-dose-only effect, or another doubt; inactive = flat fitted curve, though single readings scatter.

For experiment [1], the target named is Lysosomal acid glucosylceramidase (Homo sapiens) (UniProt P04062). Briefly: Glucocerebrosidase-p2 (AID 348; in the data active = potency below about 10 µM; note: potency is the fitted concentration of half-maximal effect). Conditions: purified GBA, blue fluorogenic substrate, 40 min. The procedure, abridged:
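Compounds titrated from 0.6 nM upwards against 0.2 nM enzyme in pH 5.9 citric acid/KH2PO4, taurocholate, tween-20; blue fluorogenic substrate 80 uM, 40 min room temperature, stopped and read Ex 365/Em 440 for AC50.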

Experiment [2] is described as follows: AP1 Signaling Pathway (AID 357).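 Note: ME-180 reporter cells stimulated with EGF at its EC50 level; % is set by controls: 0 for no effect and ±100 for the full control effect.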 Conditions: ME-180 AP-1-bla reporter, EGF-induced, beta-lactamase ratio, 5 h; at 7.69 µM (top of the series) unless noted. The procedure, abridged:
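In this screen, ME-180 cells in Opti-MEM with 0.5% dialyzed FBS received EC50 EGF and compound titrations for 5 h. AP-1 reporter beta-lactamase was detected via CCF4 ratio, giving AC50 for positive and negative modulators.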

Experiment [3] addresses Cytochrome P450 1A2 (Homo sapiens) (UniProt P05177). Put plainly: p450-cyp1a2 (AID 410; calls by dose curve; note: potency is the fitted concentration of half-maximal effect;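 for activity change, negative = inhibition: -100% = full effect of reference inhibitor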). Conditions: recombinant CYP1A2, luciferin-ME demethylation, luminescence; series mostly up to 11.4 µM. The procedure, abridged: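 Inhibition was calculated relative to 57 uM furafylline (full inhibition). The reaction used human CYP1A2 at 20nM with Luciferin-ME at its Km, 100uM, driven by an NADPH-regenerating system for 60 min at room temperature.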

Experiment [4] in a line: NFAT Signaling Pathway (AID 444).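 Note: carbachol stimulus at about its EC50 of 1 µM final; % is set by controls: 0 for no effect and ±100 for the full control effect.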 As to conditions: Jurkat NFAT-bla M1, carbachol, beta-lactamase ratio, 5 h; at 7.69 µM (top of the series) unless noted. The procedure, abridged: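 Jurkat cells with NFAT-driven β-lactamase reporter and co-expressed M1 receptor, stimulated with carbachol (final 1 uM, ~EC50), compound titration, 5 h at 37 °C. CCF4 loaded 1 h at RT; 460/530 nm ratio gave %activity and AC50.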

Experiment [5] in a line: Stat Signaling Pathway (AID 446).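 Note: ME-180 cervical cancer cells given 40 pM IL-6 alongside compound; SIE-controlled beta-lactamase reporter measured as 460/530 nm FRET emission ratio; % is set by controls: 0 for no effect and ±100 for the full control effect.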 As to conditions: ME-180 SIE beta-lactamase reporter, IL-6 stimulated, 5 h; at 7.69 µM (top of the series) unless noted. The procedure, abridged:
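ME-180 SIE-bla cells; overnight plating; cpd + IL-6 40 pM, 5 h, 37 C; LiveBLAzer 2.5 h RT; 460/530 nm emission ratio. Normalized to 300 pM IL-6 and 125 nM JAK inhibitor controls.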

In experiment [6] the target is Glucocorticoid receptor (Homo sapiens) (UniProt P04150). Briefly: GR-GFP Redistribution (AID 450;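 active = compounds whose dose series gives a full or clear partial fitted curve of increased nuclear translocation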; note: potency is the fitted concentration of half-maximal effect). Conditions: U2OS GR-GFP nuclear translocation, laser cytometry, 2 h.
Chain of Glucocorticoid receptor (Homo sapiens) (P04150 whole entry, looked up, the tested form may be a part): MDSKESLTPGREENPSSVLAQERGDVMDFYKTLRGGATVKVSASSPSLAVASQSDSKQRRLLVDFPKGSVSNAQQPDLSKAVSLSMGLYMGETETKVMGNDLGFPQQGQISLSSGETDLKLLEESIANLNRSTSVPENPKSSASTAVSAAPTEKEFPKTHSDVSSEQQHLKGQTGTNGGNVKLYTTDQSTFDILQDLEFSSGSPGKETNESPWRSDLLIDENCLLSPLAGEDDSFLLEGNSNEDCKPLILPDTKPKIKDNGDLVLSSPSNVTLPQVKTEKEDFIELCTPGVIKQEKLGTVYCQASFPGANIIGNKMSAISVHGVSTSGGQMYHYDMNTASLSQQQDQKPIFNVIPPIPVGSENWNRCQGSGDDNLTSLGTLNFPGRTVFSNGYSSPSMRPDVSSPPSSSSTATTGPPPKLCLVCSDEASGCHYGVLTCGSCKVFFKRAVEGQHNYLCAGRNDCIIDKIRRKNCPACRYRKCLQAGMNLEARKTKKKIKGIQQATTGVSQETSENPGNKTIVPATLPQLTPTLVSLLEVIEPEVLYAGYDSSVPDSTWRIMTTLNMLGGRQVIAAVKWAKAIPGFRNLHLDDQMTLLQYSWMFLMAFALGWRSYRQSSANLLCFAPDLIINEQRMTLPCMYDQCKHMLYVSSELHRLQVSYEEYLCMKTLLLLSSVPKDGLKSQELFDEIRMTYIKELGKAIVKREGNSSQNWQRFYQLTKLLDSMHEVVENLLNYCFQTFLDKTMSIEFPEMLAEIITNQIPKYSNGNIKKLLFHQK
For experiment [7] the target is unchanged. Put plainly: GR-EFC Redistribution (AID 451; calls by dose curve; note: potency is the fitted concentration of half-maximal effect). As to conditions: CHO-K1 GR-EFC translocation, beta-gal luminescence, 2 h. The procedure, abridged: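 CHO-K1 cells expressing nuclear EA and GR-ED fragments of b-gal; compounds titrated up to 46 uM final, 2 h at 37 C. GR nuclear translocation read as complemented b-gal luminescence after 1 h RT detection.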

Experiment [8] has as its target Mitogen-activated protein kinase 10 (Mus musculus) (UniProt Q61831). Briefly: JNK3 AlphaScreen Assay (AID 530).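 Note: kinase came from lysate of stimulated human HepG2 cells; signal reports phosphorylation of biotinylated GST-cJun 1-79 at Ser73 with 10 µM ATP; % is set by controls: 0 for no effect and ±100 for the full control effect.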 As to conditions: JNK3 lysate, c-Jun phosphorylation; series mostly up to 11.4 µM. The gist of the method:
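qHTS format: compounds tested as titrations against IL-1beta/TNF-alpha-activated HepG2 lysate JNK3 with biotin-GST-cJun substrate and 10 uM ATP at room temperature. Loss of anti-phospho-cJun AlphaScreen signal indicates inhibition.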

The target of experiment [9] is 3',5'-cyclic-AMP phosphodiesterase 4B (Homo sapiens) (UniProt Q07343). Briefly: qHTS Assay for Inhibitors of PDE-IV (AID 607; active = well fitted activation curve with a large enough effect in the main read-out, with a control signal flat, not every such curve was filed as active; note: % of control where 0% means no effect). As to conditions: HEK293 ACTOne CNG channel cells, membrane potential fluorescence; series mostly up to 22.9 µM. The procedure, abridged: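 ACTOne HEK293 cells carry a modified cAMP-gated CNG channel and express endogenous PDE4; plated 1000 cells/well, compounds up to 22.9 uM final. Membrane-potential dye fluorescence (ex 535/em 590) was read; parental cells received 10 uM forskolin + 100 uM RO 20-1724.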
Chain of 3',5'-cyclic-AMP phosphodiesterase 4B (Homo sapiens) (Q07343 whole entry, looked up): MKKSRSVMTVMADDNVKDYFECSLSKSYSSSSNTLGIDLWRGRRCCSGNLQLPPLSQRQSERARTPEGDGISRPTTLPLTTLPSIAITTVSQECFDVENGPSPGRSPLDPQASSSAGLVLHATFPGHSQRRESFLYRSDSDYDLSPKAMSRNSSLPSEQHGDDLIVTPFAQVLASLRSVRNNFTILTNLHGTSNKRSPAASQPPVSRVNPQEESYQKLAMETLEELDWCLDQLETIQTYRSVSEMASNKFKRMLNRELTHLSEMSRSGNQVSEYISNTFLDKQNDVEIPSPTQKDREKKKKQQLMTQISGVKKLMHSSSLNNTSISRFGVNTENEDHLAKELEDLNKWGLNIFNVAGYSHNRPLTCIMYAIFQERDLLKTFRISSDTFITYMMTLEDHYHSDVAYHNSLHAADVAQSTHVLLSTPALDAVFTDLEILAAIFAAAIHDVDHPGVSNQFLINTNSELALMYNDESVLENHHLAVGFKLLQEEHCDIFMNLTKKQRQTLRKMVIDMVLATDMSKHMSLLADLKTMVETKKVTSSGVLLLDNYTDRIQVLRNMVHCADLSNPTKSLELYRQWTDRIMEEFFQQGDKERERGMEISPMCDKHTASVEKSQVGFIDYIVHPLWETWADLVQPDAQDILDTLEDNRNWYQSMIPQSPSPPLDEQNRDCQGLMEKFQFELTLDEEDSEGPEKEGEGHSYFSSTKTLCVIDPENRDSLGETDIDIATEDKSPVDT

Experiment [10] concerns the target Cytochrome P450 2C9 (Homo sapiens) (UniProt P11712). Briefly: qHTS Assay for Inhibitors and Substrates of Cytochrome P450 2C9 (AID 883; active = well fitted curve in the direction sought with a large enough effect; an effect the other way counts as inactive or inconclusive; note: nearly all actives have a fitted effect of over 60% in size; note: potency is the fitted concentration of half-maximal effect). Conditions: recombinant CYP2C9, luciferin-H luminescence, 60 min; series mostly up to 11.4 µM. The gist of the method:
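Signal: luciferase luminescence reporting luciferin produced by CYP2C9. Conditions: 10nM enzyme, Luciferin-H 100uM at KM, 25mM KPO4, 37C, 60 min NADPH-driven reaction. Reference: 57uM sulphaphenazole as 100% inhibition.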

In experiment [11] the target is Cytochrome P450 2D6 (Homo sapiens) (UniProt P10635). Briefly: qHTS Assay for Inhibitors and Substrates of Cytochrome P450 2D6 (AID 891; active = well fitted curve in the direction sought with a large enough effect; an effect the other way counts as inactive or inconclusive; note: nearly all actives have a fitted effect of over 60% in size; note: potency is the fitted concentration of half-maximal effect). Conditions: recombinant CYP2D6, luciferin-ME EGE luminescence; series mostly up to 11.4 µM. The gist of the method: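 Human CYP2D6 (5 nM) with 30 uM Luciferin-ME EGE (at Km) in 100 mM KPO4, compound preincubated 10 min, then NADPH regeneration system for 60 min at room temperature. Luciferin read by luminescence; normalized to 1.43 uM quinidine.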
Chain of Cytochrome P450 2D6 (Homo sapiens) (P10635 whole entry, looked up): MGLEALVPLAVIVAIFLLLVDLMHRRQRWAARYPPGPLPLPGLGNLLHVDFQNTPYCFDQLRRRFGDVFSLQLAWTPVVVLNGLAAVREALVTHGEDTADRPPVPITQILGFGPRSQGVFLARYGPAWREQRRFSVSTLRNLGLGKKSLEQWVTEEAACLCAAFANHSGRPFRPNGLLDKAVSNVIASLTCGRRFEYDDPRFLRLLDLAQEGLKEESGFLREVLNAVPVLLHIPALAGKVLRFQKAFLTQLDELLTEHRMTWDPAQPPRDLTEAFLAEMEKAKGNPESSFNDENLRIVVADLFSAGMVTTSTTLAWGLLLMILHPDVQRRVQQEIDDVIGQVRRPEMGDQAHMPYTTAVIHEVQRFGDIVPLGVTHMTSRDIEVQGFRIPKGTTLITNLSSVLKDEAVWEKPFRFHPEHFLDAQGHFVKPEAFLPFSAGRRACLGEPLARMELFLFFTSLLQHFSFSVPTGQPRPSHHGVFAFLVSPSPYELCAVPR

The target of experiment [12] is Cytochrome P450 2C19 (Homo sapiens) (UniProt P33261). Briefly: qHTS Assay for Inhibitors and Substrates of Cytochrome P450 2C19 (AID 899; active = well fitted curve in the direction sought with a large enough effect; an effect the other way counts as inactive or inconclusive; note: nearly all actives have a fitted effect of over 60% in size; note: potency is the fitted concentration of half-maximal effect). As to conditions: recombinant CYP2C19, luciferin-H EGE luminescence; series mostly up to 11.4 µM. The gist of the method:
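Signal comes from luciferase acting on luciferin released by CYP2C19-mediated hydroxylation of Luciferin-H EGE, 10uM (KM). Assay mix: 5nM enzyme, 50mM KPO4; 60 min at 37C with NADPH regeneration. Data normalized against 57uM ketoconazole.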

Experiment [13] deals with Cytochrome P450 3A4 (Homo sapiens) (UniProt P08684). Briefly: qHTS Assay for Inhibitors and Substrates of Cytochrome P450 3A4 (AID 884; active = well fitted curve in the direction sought with a large enough effect; an effect the other way counts as inactive or inconclusive; note: % is set by controls: 0 for no effect and ±100 for the full control effect; nearly all actives have a fitted effect of over 50% in size). Conditions: recombinant CYP3A4, Luciferin-PPXE luminescence; series mostly up to 57.1 µM. The procedure, abridged: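 20 nM human CYP3A4 with 25 uM Luciferin-PPXE (at KM) in 200 mM KPO4, preincubated 10 min with compound; NADPH regeneration started a 60 min RT reaction. Luciferin detected by luminescence, normalized to 57 uM ketoconazole as full inhibition.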
Chain of Cytochrome P450 3A4 (Homo sapiens) (P08684 whole entry, looked up): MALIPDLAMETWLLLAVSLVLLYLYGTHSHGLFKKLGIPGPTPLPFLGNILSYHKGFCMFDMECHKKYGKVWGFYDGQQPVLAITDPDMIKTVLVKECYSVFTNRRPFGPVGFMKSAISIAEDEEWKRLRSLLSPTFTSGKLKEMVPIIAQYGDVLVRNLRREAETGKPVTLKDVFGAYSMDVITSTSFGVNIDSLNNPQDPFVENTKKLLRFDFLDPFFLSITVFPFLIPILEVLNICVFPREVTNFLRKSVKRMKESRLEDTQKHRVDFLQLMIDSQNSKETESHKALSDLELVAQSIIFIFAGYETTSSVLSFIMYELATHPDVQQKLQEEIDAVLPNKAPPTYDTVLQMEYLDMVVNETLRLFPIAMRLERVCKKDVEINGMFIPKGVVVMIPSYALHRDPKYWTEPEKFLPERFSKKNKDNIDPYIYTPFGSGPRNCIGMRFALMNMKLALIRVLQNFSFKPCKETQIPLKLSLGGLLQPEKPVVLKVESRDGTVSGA

Experiment [14] shares this target. Put plainly: qHTS Assay for Activators of Cytochrome P450 3A4 (AID 885; active = well fitted curve in the direction sought with a large enough effect; an effect the other way counts as inactive or inconclusive; note: nearly all actives have a fitted effect of over 65% in size). As to conditions: recombinant CYP3A4, Luciferin-PPXE luminescence, 60 min; series mostly up to 11.4 µM. The gist of the method: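 20nM CYP3A4 + 25uM Luciferin-PPXE (=KM), 200mM KPO4; cpd 10 min RT; NADPH regen, 60 min RT; stop w/ detection buffer, 20 min; luminescence. Normalized to 57 uM ketoconazole.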

The nature of experiment [15]: qHTS Assay for Identification of Small Molecule Agonists for Hypoxia Response Element Signaling Pathway (AID 914; active = well fitted activation curve with a large enough effect in the signal ratio, with a control signal flat, not every such curve was filed as active; the % refers to the signal ratio; note: % of control where 0% means no effect). Conditions: ME-180 (cervical carcinoma) HRE-bla reporter, beta-lactamase ratio, CoCl2, 17 h; activation: stronger effect = higher value. The procedure, abridged:
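ME-180 cells carrying an HRE-driven beta-lactamase reporter were treated with compounds in a titration series plus an EC50 level of CoCl2 for 17 h at 37 degrees Celsius; CCF4 readout as the 460nm/530nm ratio gave AC50 values.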

Chain of Cytochrome P450 2C19 (Homo sapiens) (P33261 whole entry, looked up): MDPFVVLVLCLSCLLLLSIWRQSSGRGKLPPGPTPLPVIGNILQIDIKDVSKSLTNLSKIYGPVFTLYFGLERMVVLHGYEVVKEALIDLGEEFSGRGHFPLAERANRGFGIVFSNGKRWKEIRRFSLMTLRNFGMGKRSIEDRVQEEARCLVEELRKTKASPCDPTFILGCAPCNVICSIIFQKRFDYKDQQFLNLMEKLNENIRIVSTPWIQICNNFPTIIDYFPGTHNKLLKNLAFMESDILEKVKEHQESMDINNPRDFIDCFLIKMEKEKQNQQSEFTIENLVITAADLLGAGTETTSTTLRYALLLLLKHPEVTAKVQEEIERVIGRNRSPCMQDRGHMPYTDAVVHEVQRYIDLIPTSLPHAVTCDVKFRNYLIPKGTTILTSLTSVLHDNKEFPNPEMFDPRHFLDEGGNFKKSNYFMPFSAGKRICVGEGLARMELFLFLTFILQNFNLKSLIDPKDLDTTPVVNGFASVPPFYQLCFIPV
Chain of Cytochrome P450 2C9 (Homo sapiens) (P11712 whole entry, looked up): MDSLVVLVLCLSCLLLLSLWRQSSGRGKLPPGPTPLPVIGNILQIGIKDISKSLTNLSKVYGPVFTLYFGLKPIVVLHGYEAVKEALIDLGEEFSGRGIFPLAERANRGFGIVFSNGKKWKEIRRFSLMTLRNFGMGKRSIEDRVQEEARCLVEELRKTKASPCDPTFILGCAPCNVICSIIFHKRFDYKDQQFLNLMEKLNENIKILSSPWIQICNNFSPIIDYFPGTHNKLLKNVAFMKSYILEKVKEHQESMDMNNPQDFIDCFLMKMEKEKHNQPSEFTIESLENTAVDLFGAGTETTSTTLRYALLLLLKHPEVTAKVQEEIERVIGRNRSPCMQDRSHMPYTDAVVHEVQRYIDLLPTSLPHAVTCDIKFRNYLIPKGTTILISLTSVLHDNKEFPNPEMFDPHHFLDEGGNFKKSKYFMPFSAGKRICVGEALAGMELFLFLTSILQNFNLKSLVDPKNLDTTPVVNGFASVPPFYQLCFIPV
Chain of Cytochrome P450 1A2 (Homo sapiens) (P05177 whole entry, looked up): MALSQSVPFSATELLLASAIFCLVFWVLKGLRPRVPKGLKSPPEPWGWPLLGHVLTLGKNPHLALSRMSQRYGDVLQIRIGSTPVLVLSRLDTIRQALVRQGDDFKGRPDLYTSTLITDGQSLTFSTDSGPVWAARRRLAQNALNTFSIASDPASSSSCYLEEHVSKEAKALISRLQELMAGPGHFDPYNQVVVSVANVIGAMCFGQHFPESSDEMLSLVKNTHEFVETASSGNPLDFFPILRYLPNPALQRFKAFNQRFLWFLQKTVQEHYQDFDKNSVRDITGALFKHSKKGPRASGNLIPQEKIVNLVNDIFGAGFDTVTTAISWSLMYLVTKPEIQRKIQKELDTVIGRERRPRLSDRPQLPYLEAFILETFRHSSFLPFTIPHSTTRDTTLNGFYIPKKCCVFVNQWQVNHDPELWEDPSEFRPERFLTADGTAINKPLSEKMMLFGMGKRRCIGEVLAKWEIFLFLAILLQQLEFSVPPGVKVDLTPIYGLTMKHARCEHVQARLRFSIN
Chain of Lysosomal acid glucosylceramidase (Homo sapiens) (P04062 whole entry, looked up): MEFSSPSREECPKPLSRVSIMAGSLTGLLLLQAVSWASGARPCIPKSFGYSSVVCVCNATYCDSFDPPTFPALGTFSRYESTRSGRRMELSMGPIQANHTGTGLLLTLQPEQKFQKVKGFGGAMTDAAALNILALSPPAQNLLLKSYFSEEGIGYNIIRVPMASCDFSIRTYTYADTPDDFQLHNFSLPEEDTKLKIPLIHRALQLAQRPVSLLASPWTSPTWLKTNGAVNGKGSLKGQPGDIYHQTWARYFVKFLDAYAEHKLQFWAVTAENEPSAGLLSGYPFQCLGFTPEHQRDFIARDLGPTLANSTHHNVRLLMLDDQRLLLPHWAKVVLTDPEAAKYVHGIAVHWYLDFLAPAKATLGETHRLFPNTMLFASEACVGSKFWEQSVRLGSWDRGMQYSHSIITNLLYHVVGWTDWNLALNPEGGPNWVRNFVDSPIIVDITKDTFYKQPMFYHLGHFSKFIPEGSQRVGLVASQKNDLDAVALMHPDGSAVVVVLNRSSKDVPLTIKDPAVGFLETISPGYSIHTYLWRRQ

On to `C[C@H]1C[C@@H]2[C@H]3CCC4=CC(=O)C=C[C@@]4(C)[C@]3(Cl)[C@@H](Cl)C[C@]2(C)[C@]1(O)C(=O)COP(=O)(O)O`, for which the Potency was above 11.4 µM in [1], 0.0275 µM (active) in experiment [6] and 7.37 µM (active) in [7]. Besides, the activity change, negative = inhibition was -4.94% in experiment [2] and 9.07% in experiment [4]. Also, the Potency entry in [3], in [8], in experiment [9], in experiment [10], in experiment [11] and in experiment [12] was “inactive” throughout. The activity, negative = inhibition in experiment [5] was 2.85%.
`Cc1cc(SCC(=O)c2ccccc2)nc2ccccc12`: the Potency was above 11.4 µM in experiment [1]; 0.398 µM (active) in [3]; above 46 µM in experiment [6]; above 9.22 µM in experiment [7]; 0.398 µM (active) in experiment [12]. Besides, the activity change, negative = inhibition was -8.06% in experiment [2], 13.7% in [4] and -103% [at 11.4 µM] in experiment [13]. Besides, in experiment [5], the activity, negative = inhibition was 9.67%. For the same molecule, the Potency entry in experiment [8], in [9], in experiment [10] and in experiment [11] was “inactive” each time.
For `Oc1c(Br)cc(CN(Cc2cc(Br)c(O)c(Br)c2)C2CCCCC2)cc1Br`, the Potency in experiment [1] is above 11.4 µM; in experiment [6], above 46 µM; in experiment [7] it was above 9.22 µM; in experiment [10], 2.51 µM (active); in [11] it was 2.51 µM (active). The activity change, negative = inhibition in experiment [2] was 11.3%; in [3] it was -5.7% [at 2.29 µM]; in [4], -14%. In experiment [5], the activity, negative = inhibition is -10.4%. Moreover, the Potency result in experiment [8] and in experiment [9] was “inactive” each time.
In the case of `COc1ccc([C@@H](Nc2ncccn2)c2cc3c(cc2O)OCO3)cc1`, the Potency in [1] was above 11.4 µM; in experiment [6] it was above 46 µM; in experiment [7] it was above 9.22 µM; in experiment [10] it was 3.16 µM (active); in experiment [12] it was 0.316 µM (active). Also, the activity change, negative = inhibition in [2] was -6.22%; in [3], -14.3% [at 2.29 µM]; in [4], 17.5%. In addition, in [5], the activity, negative = inhibition was -1.19%. Moreover, the Potency entry in experiment [8], in [9] and in experiment [14] was “inactive” each time.
Consider `N#C/C(=C\Nc1ccccn1)C(=O)c1ccco1`, for which the Potency in experiment [1] is above 11.4 µM; in [6], above 46 µM; in [7], above 9.22 µM; in experiment [10], 3.16 µM (active). For the same molecule, the activity change, negative = inhibition in experiment [2] is 2.96%; in experiment [4], 2.59%. For the same molecule, the Potency result in [3], in [8] and in [9] was “inactive” throughout. Besides, the activity, negative = inhibition in experiment [5] was 3.37%. For the same molecule, the activation in experiment [15] was -12.2%.
`CC(C)CO[C@H](c1ccc2c(c1)OCO2)[C@H](C)Br`: the Potency in [1] was above 11.4 µM; in [3] it was 0.631 µM (active); in experiment [6], above 46 µM; in [7] it was above 9.22 µM; in [10], 2 µM (active); in experiment [12], 0.0631 µM (active). The activity change, negative = inhibition was -13.4% in [2] and -8.77% in [4]. Also, the activity, negative = inhibition in experiment [5] was 7%. Also, the Potency result in experiment [8] and in experiment [9] was “inactive” each time.
